The values that follow come from article PMC7819943, “Rice protein-binding microarrays: a tool to detect cis-acting elements near promoter regions in rice”.

Over roughly 68,000 sequences, “fluorescence intensity (a.u.)” has its median near 9,100; the highest 2% begin near 16,000. Only a selection was taken, and the highest values are over-represented in it overall.

Chain of OsWRKY34 (Q0JBA9 entry or part of it): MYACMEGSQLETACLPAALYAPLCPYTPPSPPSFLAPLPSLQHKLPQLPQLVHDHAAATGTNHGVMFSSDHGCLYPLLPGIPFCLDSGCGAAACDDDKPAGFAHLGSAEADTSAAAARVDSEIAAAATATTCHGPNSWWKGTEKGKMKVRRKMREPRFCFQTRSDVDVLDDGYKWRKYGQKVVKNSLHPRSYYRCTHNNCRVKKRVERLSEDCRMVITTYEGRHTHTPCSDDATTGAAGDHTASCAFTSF

This assay deals with OsWRKY34 (Oryza sativa, UniProt Q0JBA9 1-250). Put plainly: protein-binding microarray (RPBM); PBS, 2% BSA, 51.3 ng/ul salmon testes DNA, 50 uM zinc acetate, 200 nM TF, 25 C, 1 h; high values mean tight binding. To be noted: protein: recombinant; tags: N-terminal polyhistidine and DsRed monomer fusion (pET32a); label: CyDye5-dUTP incorporated in the synthesized complementary strand; 3' TTTTT single-stranded linker to array surface; dsDNA, one strand shown. Put shortly:
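Transcription factors were made in E. coli BL21-CodonPlus as N-terminal fusions to a polyhistidine tag and DsRed, then purified on Ni–NTA. After primer extension with Cy5-dUTP and blocking with 2% BSA, a custom Agilent array was exposed for 1 h at 25 °C to 200 nM protein in PBS, 2% BSA, salmon testes DNA and 50 µM zinc acetate. Washed arrays were scanned on an Axon 4000B, and the binding signal is per-feature fluorescence intensity in arbitrary units.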
Regarding “ACCTACCACCACCTTACCCTCTCGCTGACATCCCGGCCCCCGGAGTCACCTAGTGCAG”, the binding signal is 12000 fluorescence intensity (a.u.).

For “ATTTTATTGTTGCGGTTGCCAATCAACAACGACGTCATTTCGGAGTCACCTAGTGCAG”, the binding signal was 9550 fluorescence intensity (a.u.).

Regarding “CTCCCTCCCACTCCCCTTTTCGTAATTCCTTCCGCGCTTTCGGAGTCACCTAGTGCAG”, the binding signal is 8150 fluorescence intensity (a.u.).

On to “GCGGAGGAGGGCGGGAGGAAGCGGGTGGCGGCGGCGGAGTCGGAGTCACCTAGTGCAG”, for which the binding signal is 10900 fluorescence intensity (a.u.).

As for “AATATTTTTTTTTACTGTTTTCACTTTGACCATTAATATTCGGAGTCACCTAGTGCAG”, the binding signal is 9790 fluorescence intensity (a.u.).

Take “GGTGGTGGTGTGAGAGCAGTAGACAGGTTTTTCTTGGGGACGGAGTCACCTAGTGCAG”: the binding signal was 8280 fluorescence intensity (a.u.).

With “ATCCCTCTGGTCGTCTCCTACCTCTCGGTTTCTTCACCCTCGGAGTCACCTAGTGCAG”, the binding signal is 14600 fluorescence intensity (a.u.).

As to “ACAGCGACCTTTTGCTGCAAAGCTTTGTTGGGTTTGGGCTCGGAGTCACCTAGTGCAG”, the binding signal is 8470 fluorescence intensity (a.u.).

For “GGATTGGGGAGTGATTCGGTTTGTTCTTGATTTTGATTTTCGGAGTCACCTAGTGCAG”, the binding signal was 15700 fluorescence intensity (a.u.).

As to “AATCCCCGCACGCGTCTTTACTTCGCCTTCGTCTTTCCTCCGGAGTCACCTAGTGCAG”, the binding signal is 9340 fluorescence intensity (a.u.).

For “ACGCCGCCGTTGCACTTCTCTGCACGCCATTGATCCGATCCGGAGTCACCTAGTGCAG”, the binding signal is 8480 fluorescence intensity (a.u.).

Consider “CAAAGTTGTGTGTTGTGAAGTGTGAAGGAGAGCTCTATTTCGGAGTCACCTAGTGCAG”, for which the binding signal is 8610 fluorescence intensity (a.u.).

Consider “TCTGAGTGGTTCTCTGGGCGTTGTTGGTGCGTTCTTGATCCGGAGTCACCTAGTGCAG”, for which the binding signal was 8900 fluorescence intensity (a.u.).

For “GGTGACCATTCCTAGTTTCCTACCCCTCATGTTTTTCTTTCGGAGTCACCTAGTGCAG”, the binding signal was 17000 fluorescence intensity (a.u.).

With “GGTTAGGTTTTTTTATAGAGGGAGTAGTATGCAATTATTTCGGAGTCACCTAGTGCAG”, the binding signal is 9450 fluorescence intensity (a.u.).

As to “TGGCTGCCGGACTTGGGAGGGACACTGGGTTGGTTGTGGGCGGAGTCACCTAGTGCAG”, the binding signal is 9440 fluorescence intensity (a.u.).

Turning to “GAAGGGTGGGAGGGGAAGGGGAGGACGAGCGGGCGGACGGCGGAGTCACCTAGTGCAG”, the binding signal is 11500 fluorescence intensity (a.u.).

Regarding “AGGTCTTTTTCACGTCGCAACCATGGCTTCAAATTTTGCTCGGAGTCACCTAGTGCAG”, the binding signal is 11900 fluorescence intensity (a.u.).

For “CCAATTTCTCTCTCCACATCTCTCTGTGTTTCTTTTATTTCGGAGTCACCTAGTGCAG”, the binding signal was 9680 fluorescence intensity (a.u.).

Take “TTGGCGCGCGGTTGGTGGGGCGGTGGTGGTGGTGGTGCCTCGGAGTCACCTAGTGCAG”: the binding signal is 17400 fluorescence intensity (a.u.).

Turning to “ATTCCGCGCGCCGCCGCCGTCGCCGCCGCCGACGTCGCCGCGGAGTCACCTAGTGCAG”, the binding signal is 8920 fluorescence intensity (a.u.).

For “TAACCAGAGTAAATTTTTGGCCAACTTAAGTGCTTTCATACGGAGTCACCTAGTGCAG”, the binding signal was 9070 fluorescence intensity (a.u.).

Consider “CCCTTTCACATGTCACCTCTGACCCACAAACAAACCCTTTCGGAGTCACCTAGTGCAG”, for which the binding signal was 8210 fluorescence intensity (a.u.).

“CCTGGTTGGTTTGGCTCGCACGTGGCGCGTCGTCCTACGCCGGAGTCACCTAGTGCAG”: the binding signal is 9870 fluorescence intensity (a.u.).

Regarding “TTATTTACAAACGAGTTCCATTTTTTTCTACGGTGATCGGCGGAGTCACCTAGTGCAG”, the binding signal was 8120 fluorescence intensity (a.u.).

In the case of “TTTTTTGAGCCGTATTTTTGCTCTCTTGTTACGTTTTTTTCGGAGTCACCTAGTGCAG”, the binding signal was 17100 fluorescence intensity (a.u.).

Take “TTCTTCTTCTGCCATTCCATCCATCCACCGCCGCCTCCGCCGGAGTCACCTAGTGCAG”: the binding signal is 8380 fluorescence intensity (a.u.).

“CAGTTTGAGTTTTTGTTAGTTATTTCGTTTATTTTTTTTTCGGAGTCACCTAGTGCAG”: the binding signal was 12300 fluorescence intensity (a.u.).

With “ATCTGTATCTTTGTTTATTTTTTTTATTTTTCTCCCATTTCGGAGTCACCTAGTGCAG”, the binding signal was 10600 fluorescence intensity (a.u.).

With “GATTGTAGTTTGTATATGCTGCCCATTTCTGTTGTTCTTTCGGAGTCACCTAGTGCAG”, the binding signal is 18900 fluorescence intensity (a.u.).

In the case of “CTTGTTACTAATATACTAGTATTTGAGTGTTACACGTTTTCGGAGTCACCTAGTGCAG”, the binding signal was 8380 fluorescence intensity (a.u.).

As to “TCTCTTTTCACCCACCGCACCCATCCAACTTCTCTTCTCTCGGAGTCACCTAGTGCAG”, the binding signal is 17900 fluorescence intensity (a.u.).

For the sequence “TCTCTTCTTCTTCTCCAACTTCTTTTTTCTCTTCTTCTTCCGGAGTCACCTAGTGCAG”, the binding signal is 9680 fluorescence intensity (a.u.).

Consider “TCCATCCCATTCCCGCCATCTCTGCATCTTCTTCTTCTTCCGGAGTCACCTAGTGCAG”, for which the binding signal is 9910 fluorescence intensity (a.u.).

Consider “GCCATTCCACATCAGTCCGTGCCGCTCTCTGCCCATTCTCCGGAGTCACCTAGTGCAG”, for which the binding signal is 18900 fluorescence intensity (a.u.).

“CTCCATCTCGCATCTTCTCTTTCTCTTTCTCTTTCTCTTTCGGAGTCACCTAGTGCAG”: the binding signal is 13300 fluorescence intensity (a.u.).

As for “ATGCCCATTTTGTAGCGTCGATTCTTGTTTCTGCTTGATTCGGAGTCACCTAGTGCAG”, the binding signal was 10300 fluorescence intensity (a.u.).

In the case of “AGGTGTAATAGTATTTTGTTGTCTAATTGGTTTTGATTGTCGGAGTCACCTAGTGCAG”, the binding signal is 11400 fluorescence intensity (a.u.).

Take “TATTTCTCTCGCCACAATCTCTGGCGGCGCCACAATCTTACGGAGTCACCTAGTGCAG”: the binding signal is 8850 fluorescence intensity (a.u.).

On to “GGCCTGGAGCTCAGTCAAACAGTTTCAGCTCAGCTCTATCCGGAGTCACCTAGTGCAG”, for which the binding signal was 8520 fluorescence intensity (a.u.).

For the sequence “TCTCTTCGCTCTGCCCACTTGCTAAACCATACCGGCGATACGGAGTCACCTAGTGCAG”, the binding signal is 9960 fluorescence intensity (a.u.).

“CATCCATCGTATCCACCGCCGTCGCCTTCCATCCTCCCCGCGGAGTCACCTAGTGCAG”: the binding signal was 8040 fluorescence intensity (a.u.).

As for “CCCGGCGTCCTCCTGCTTCCCACCGCATCGTCGCTCGCCGCGGAGTCACCTAGTGCAG”, the binding signal is 8120 fluorescence intensity (a.u.).

For the sequence “CTGTGTTTTCTATTTTTCTCTGTTTTACATCTATCTTCTTCGGAGTCACCTAGTGCAG”, the binding signal was 19100 fluorescence intensity (a.u.).
